Compound activity as filed in PubChem.
Most compounds without a hit are left out; they make up all but 1.7% or so of the library.
LYPLA2 inh: blocks human lysophospholipase 2, a PME1 counter-screen; 320,000 tested, 0.38% active; inhibition, % at 5.9 µM; O95372; recombinant LYPLA2, FP-Rh probe fluorescence polarization;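 active = inhibition above the screen-wide mean plus 3 SD, limit set per campaign, cut at about 26% in these data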;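 also: 0% = LYPLA2 with DMSO and 100% = wells lacking LYPLA2 enzyme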
EBNA-1 inh: blocks EBNA-1 binding to DNA; EBNA-1 DNA binding, fluorescence polarization; inhibition, % at 14.8 µM; 300,000 tested, 0.34% active; in the data active = inhibition above about 28%
ZTA counter: ZTA (EBV) inhibition in EBNA-1 counter-screen; P03206; ZTA-DNA binding, fluorescence polarization; inhibition, % at 11 µM; 320,000 tested, 0.15% active; AID 2234; in the data active = inhibition above about 33%
LYPLA1 counter: blocks human lysophospholipase 1, a PME1 counter-screen | O75608 | recombinant LYPLA1, FP-Rh probe fluorescence polarization | inhibition, % at 5.9 µM | 320,000 tested, 0.16% active;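 active = inhibition above the mean of all tested compounds plus 3 SD, set per campaign, cut at about 14% in these data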;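 also: inhibitors block serine hydrolase probe labeling of LYPLA1 so polarization falls; 0% = enzyme with DMSO and 100% = wells lacking LYPLA1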
GSTO1 inh: counter-screen for RBBP9 inhibitors: inhibitors of human GSTO1; inhibition, % at 5.96 µM; P78417; recombinant GSTO1, activity-based probe fluorescence polarization; 300,000 tested, 1.1% active;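 active = inhibition above the campaign mean inhibition plus 3 SD, cut at about 35% in these data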;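 also: 0% = GSTO1-1 with DMSO and 100% = wells lacking GSTO1-1 enzyme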
PAD4 FP inh: blocks human protein arginine deiminase 4; inhibition, % at 6.36 µM; Q9UM07; recombinant PAD4, RCA probe fluorescence polarization; 330,000 tested, 0.41% active; AID 485272;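 active = percent inhibition above a cutoff equal to the mean of all tested compounds plus 3 SD, cut at about 15% in these data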;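 also: 0% = PAD4 with RCA probe and DMSO and 100% = probe without PAD4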
GSTO1 confirm: GSTO1 (human) inhibition, confirmation; inhibition, % at 5.96 µM; shares compounds with GSTO1 inh; recombinant GSTO1, probe fluorescence polarization; 2,400 tested, 54% active;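 active = inhibition above the primary screen's cutoff, its mean inhibition plus 3 SD, cut at about 35% in these data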;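 also: loss of polarization as inhibitors block binding of rhodamine sulfonate ester activity probe; 0% = GSTO1 with DMSO and 100% = wells lacking GSTO1 enzyme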
GSTO1 ABPP inh: inhibitors of recombinant human GSTO1; 130 tested, 30% active; gel ABPP SE-Rh probe fluorescence; shares compounds with GSTO1 inh; inhibition, % at 1 µM;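 active = inhibition of the enzyme GSTO1 above about 75%, limit read from the data; inactive = inhibition below that limit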
The depositor's hits bear a star.

O=C1N=C(N2CCC(Cc3ccccc3)CC2)S/C1=C/c1cn[nH]c1-c1ccccc1 was read as LYPLA2 inh -31.0, EBNA-1 inh 4.8, ZTA counter -0.3, LYPLA1 counter -21.9, GSTO1 inh -9.3 and PAD4 FP inh -1.3.
c1ccc2c(C3CCO3)cccc2c1 (stereo not drawn) was read as LYPLA2 inh -4.3, ZTA counter -18.6, LYPLA1 counter -2.7 and PAD4 FP inh -0.2.
CCOc1ccc(CN(C)C(=O)CCl)cc1 was read as LYPLA2 inh 2.1, EBNA-1 inh -4.4, ZTA counter -12.5, LYPLA1 counter 2.1, GSTO1 inh 80.7*, PAD4 FP inh -4.8, GSTO1 confirm 97.6* and GSTO1 ABPP inh 71.0.
For CC/C(=C\C1CCCCC1)C(NP(=O)(c1ccccc1)c1ccccc1)c1ccccc1 (stereo not drawn) the results were LYPLA2 inh -8.3, EBNA-1 inh 5.2, ZTA counter -3.3, LYPLA1 counter -5.2, GSTO1 inh -7.7 and PAD4 FP inh 1.6.
For CCn1c(-c2ccccc2Cl)nn(CC(=O)Nc2cc(Cl)ccc2Cl)c1=S the results were LYPLA2 inh -8.0, EBNA-1 inh -3.7, ZTA counter -9.8, LYPLA1 counter -9.9, GSTO1 inh 38.1*, PAD4 FP inh 1.4 and GSTO1 confirm 20.6.
`Cc1ccc(S(=O)(=O)N2CCC(NC(=O)c3cccc(C)c3)CC2)cc1` gave LYPLA2 inh 5.7, EBNA-1 inh 1.7, ZTA counter 0.8, LYPLA1 counter -0.6, GSTO1 inh 5.3 and PAD4 FP inh 2.6.
`Cc1nc2nc(NC(=O)c3ccco3)nn2c(C)c1Cl` gave LYPLA2 inh 4.8, EBNA-1 inh 1.9, ZTA counter 8.9, LYPLA1 counter 1.1, GSTO1 inh 3.0 and PAD4 FP inh 0.7.
`CCc1cccc(NC(=O)CSC2=NS(=O)(=O)c3ccccc32)c1` gave LYPLA2 inh 1.0, EBNA-1 inh 3.0, ZTA counter 1.1, LYPLA1 counter -0.6, GSTO1 inh 54.6*, PAD4 FP inh 8.7 and GSTO1 confirm 1.4.
Screening C=CCN1C=C2C(=O)C(C)(OC(=O)c3ccco3)C(=O)C(C=C)=C2C=C1C1CC1 (stereo not drawn) returned LYPLA2 inh 9.6, EBNA-1 inh 0.3, ZTA counter -4.3, LYPLA1 counter 6.0, GSTO1 inh 39.1*, PAD4 FP inh 13.3 and GSTO1 confirm 12.4.
`CCOC(=O)N1CCN(C(=O)c2ccc(OC(C)=O)cc2)CC1` gave LYPLA2 inh -8.9, EBNA-1 inh -0.4, ZTA counter -1.3, LYPLA1 counter -0.4, GSTO1 inh 4.0 and PAD4 FP inh -0.4.
Screening COc1ccc2[nH]c(=O)c(-c3nnn(-c4ccc(Cl)c(Cl)c4)n3)cc2c1 returned LYPLA2 inh -1.9, EBNA-1 inh -9.7, ZTA counter 8.4, LYPLA1 counter 0.8, GSTO1 inh 6.5 and PAD4 FP inh -1.9.
For O=C(CN1C(=O)S/C(=C\c2ccccc2)C1=O)NNC(=O)c1ccccc1O the results were LYPLA2 inh -0.3, EBNA-1 inh -2.4, ZTA counter -1.4, LYPLA1 counter -3.1, GSTO1 inh 3.2 and PAD4 FP inh -1.1.
`CCN(CC)C(=O)c1ccc(N)cc1` gave LYPLA2 inh -2.1, EBNA-1 inh 1.1, ZTA counter -27.4, LYPLA1 counter 1.3, GSTO1 inh 42.9*, PAD4 FP inh 0.8 and GSTO1 confirm 5.5.
For Cc1ccc2nc(/C(C#N)=C\c3ccc([N+](=O)[O-])o3)[nH]c2c1 the results were LYPLA2 inh -11.0, EBNA-1 inh -17.3, ZTA counter -11.6, LYPLA1 counter -5.4, GSTO1 inh 39.3*, PAD4 FP inh -26.6 and GSTO1 confirm 22.5.
`O=c1oc2cc(O)ccc2c2oc3cc(O)ccc3c12` gave LYPLA2 inh -4.7, EBNA-1 inh 8.7, ZTA counter -15.2, LYPLA1 counter -3.9, GSTO1 inh 39.0*, PAD4 FP inh -4.7 and GSTO1 confirm 49.0*.
For C/C(=N\NC(=O)c1ccc(O)cc1)c1cccc(NC(=O)c2ccccc2C)c1 the results were LYPLA2 inh 6.8, EBNA-1 inh -7.2, ZTA counter 13.5, LYPLA1 counter 4.8, GSTO1 inh -0.1 and PAD4 FP inh 0.1.
